# Whole data set: some 33,000 sequences, median “E-score (-0.5 to 0.5)” near -0.035, cut for the highest 2% near 0.35. Many of the other results were omitted from the sample, so the highest values are more common in it than they were.
# Target: T1, Pdr3 (UniProt P33200)
# T1 sequence: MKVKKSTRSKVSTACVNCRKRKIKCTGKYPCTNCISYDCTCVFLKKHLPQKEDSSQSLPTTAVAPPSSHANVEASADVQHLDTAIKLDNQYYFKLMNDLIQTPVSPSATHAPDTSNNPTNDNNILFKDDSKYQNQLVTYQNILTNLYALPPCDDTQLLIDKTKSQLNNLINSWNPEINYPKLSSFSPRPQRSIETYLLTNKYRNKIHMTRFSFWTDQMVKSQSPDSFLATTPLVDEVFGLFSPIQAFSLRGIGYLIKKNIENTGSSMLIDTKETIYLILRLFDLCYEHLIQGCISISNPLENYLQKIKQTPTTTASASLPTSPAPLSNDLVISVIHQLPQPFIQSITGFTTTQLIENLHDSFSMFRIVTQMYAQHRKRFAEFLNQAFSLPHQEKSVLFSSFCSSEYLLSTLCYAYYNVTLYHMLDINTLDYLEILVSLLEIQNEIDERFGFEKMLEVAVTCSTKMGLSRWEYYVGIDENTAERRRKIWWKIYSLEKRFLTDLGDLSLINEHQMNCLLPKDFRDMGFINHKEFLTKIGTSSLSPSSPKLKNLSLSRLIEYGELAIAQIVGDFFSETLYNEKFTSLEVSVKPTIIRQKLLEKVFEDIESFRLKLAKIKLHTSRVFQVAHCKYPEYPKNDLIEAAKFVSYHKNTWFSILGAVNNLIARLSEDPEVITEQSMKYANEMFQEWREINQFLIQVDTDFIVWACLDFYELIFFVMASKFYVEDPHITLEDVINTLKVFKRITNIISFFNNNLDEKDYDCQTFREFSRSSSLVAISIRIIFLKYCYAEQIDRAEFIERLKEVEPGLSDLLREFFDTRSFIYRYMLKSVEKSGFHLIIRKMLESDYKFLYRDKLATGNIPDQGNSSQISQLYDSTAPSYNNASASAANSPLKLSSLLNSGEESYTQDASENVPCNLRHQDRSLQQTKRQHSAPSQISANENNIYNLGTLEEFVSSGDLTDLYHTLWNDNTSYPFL
# Experiment: PBM E-score (8-mer binding enrichment) (E-score (-0.5 to 0.5)); higher = stronger / more preferred TF binding
# Details: protein concentration: 200 nM; construct: GST-full length
# Method: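 Universal 'all 10-mer' protein binding microarrays (Agilent AMADID 015681) probed with GST-tagged S. cerevisiae TFs (full-length or DBD) made by in vitro transcription/translation (PURExpress), about 100-200 nM. Bound TF was detected with fluorescent anti-GST. Each ungapped 8-mer (which stands for itself and its reverse complement) is scored by the PBM enrichment score (E-score), a modified Wilcoxon-Mann-Whitney statistic from -0.5 to +0.5, computed with the Universal PBM Analysis Suite. Scale: above 0.35 generally sequence-specific binding.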
row,Sequence,PBM E-score
1,AGCTCCGA,0.239
2,AGCGGACT,-0.0134
3,CTGCGGAA,0.357
4,TCCTCGCA,-0.0258
5,AATCTTTC,0.13
6,GATGGAAC,0.06
7,ACGCGCAC,-0.111
8,GCGGAAGC,0.347
9,CCCCGGAG,0.355
10,CTTCACCA,-0.153
11,ACAGAAGT,-0.285
12,AGTGGCGC,0.153
13,GCGCGCGA,0.308
14,GTTGTGAA,-0.142
15,GTAACGTA,-0.165
16,AGGAATGC,-0.0575
17,ATGGAATA,0.205
18,AGCATCGA,-0.0594
19,CCCGCTCG,0.133
20,CCCACTCA,-0.108
21,CCGGGAGG,0.334
22,AGCGCGGG,0.324
23,ACTCCGCG,0.397
24,AGCCTCGG,0.156
25,ACGCCGCA,0.181
26,CGGCAGCA,0.109

row,Sequence,PBM E-score
1,AATTCCGC,0.397
2,GCTTTCAC,-0.107
3,CCCGCGTC,0.236
4,TCACGGGA,0.203
5,ACCCGGGT,0.446
6,CGAAAGCC,-0.105
7,GAACCGGA,0.416
8,AGGAAGTC,-0.162
9,GCGGCCGC,0.35
10,CACGGAGG,0.26
11,CAATCATG,-0.189
12,CGATCCGA,0.326
13,ATTGCACC,-0.0754
14,CCGGGCCC,0.345
15,TCCCCGGA,0.411
16,AGTCCGGA,0.422
17,CCCGTTCC,0.347
18,CGGGATGA,0.369
19,TATTTACA,-0.097
20,GAGCGGAA,0.415
21,GTATCTAA,0.0522
22,CGCGAGCG,0.106
23,CGGAGCCC,0.208
24,AGAGCTCG,0.0679
25,CGCAGAAG,-0.09
26,ATTCCGTA,0.417

row,Sequence,PBM E-score
1,GGGAAAGA,0.0836
2,GGCCAGAC,0.075
3,CCGCCGCC,0.244
4,ATTGTCGG,0.193
5,ATCCCGTC,0.311
6,CACTTAGA,-0.119
7,GGCGGAAA,0.361
8,CTTCGGAC,0.283
9,ATTTTGGC,0.16
10,GGGGCGGA,0.359
11,AGCGGGTA,0.0103
12,ACCGCGCC,0.128
13,GATTTAAA,-0.159
14,CAGTCTTC,-0.147
15,AGGGTGTG,-0.0975
16,CGAGGTCC,0.299
17,CATGATTA,0.0563
18,CGATCTTC,0.0584
19,ACTTTCGA,-0.0188
20,CAACCCGG,0.293
21,CCGGATCA,0.389
22,AACGTCAA,-0.146
23,AACCGCGT,0.141
24,ACTCAGCC,-0.146
25,AGGGTTCC,0.249
26,ACTCCCGG,0.356

row,Sequence,PBM E-score
1,GGGAAGTA,0.097
2,CACGGAAC,0.483
3,TCTCCGAA,0.257
4,GTACGGTA,0.0177
5,CTACTTGA,-0.238
6,CGTAGAGA,-0.182
7,GTCGGCTA,0.0468
8,ACATATCT,0.0252
9,AATCTCCG,0.322
10,CTCCGGAA,0.441
11,GAGGCGAA,0.0545
12,GAAGGAAC,0.0934
13,AAGATTGG,0.014
14,TAGCGGGA,0.14
15,GTGGAATA,0.122
16,CGCATGAG,-0.164
17,GGCCTTCA,0.0249
18,ACGGGTCC,0.186
19,CCCGAAAA,0.191
20,GAGGCTGA,-0.305
21,CAAAACCG,0.00937
22,AACGGACA,0.363
23,AGCCGGCT,0.315
24,GATTCCAC,0.19
25,CTTCCGCA,0.307
26,CATCCCGG,0.431

row,Sequence,PBM E-score
1,CCCCCCGG,0.132
2,GCCGGCAA,0.37
3,ACCCGCCC,0.348
4,CCGATTCG,0.25
5,ATTCCGGA,0.481
6,TAACACGA,0.0333
7,ACGTAGCT,-0.31
8,CAGATCTA,-0.337
9,TTCCGCAA,0.404
10,ACTATCAC,-0.18
11,TGGGAAAA,-0.104
12,ACGGAAAA,0.403
13,GCGGGAAA,0.332
14,CTCCCCGA,0.053
15,ATCGCATC,0.121
16,GCCGGGAA,0.304
17,GGGTTTGA,-0.0398
18,ACCCATCA,-0.129
19,CCCTCGGA,0.373
20,GTGCCGTA,0.0678
21,ATAAATAC,0.176
22,ATCCTATC,0.0308
23,GGGGATTA,0.162
24,ACGCCGCC,0.0831
25,AGGTTCCG,0.478
26,AGAGGCAC,-0.154

row,Sequence,PBM E-score
1,CGGCTAAA,0.183
2,AGGAAACA,-0.0166
3,AGCCGGGG,0.152
4,CGGGATTA,0.404
5,CATTAGAG,-0.234
6,AACCCGCC,0.165
7,GGGGATGA,0.0246
8,CGGATCCA,0.413
9,ACGTTACG,-0.211
10,GCTTCCTA,-0.205
11,TCCGTCAA,0.375
12,ATGAGCTG,-0.0649
13,ATATCCCG,0.357
14,AACGACCG,-0.146
15,CAATTCCC,0.133
16,CATGCCGA,0.248
17,CACCCGTA,0.151
18,CAGAACAA,0.0215
19,AGGAAGGA,-0.363
20,GAGCGAAA,0.146
21,AGCAGATC,-0.0743
22,AAGTGGAA,-0.0995
23,CCGGTCGA,0.167
24,ACGTTTTA,-0.16
25,CCGGTTCA,0.104
26,CATCCCGC,0.315

row,Sequence,PBM E-score
1,ACCAGGCG,-0.0145
2,CCGGACGC,0.33
3,CTCGCGGC,0.171
4,CGCAGATC,-0.0483
5,AGCAGACT,-0.189
6,AATTCCCG,0.298
7,GGCACCCC,-0.0993
8,GGTGCACC,-0.0384
9,ACCCTCGG,0.156
10,ACCGGGGG,0.0642
11,AGCTTCCG,0.416
12,TGGCGGAA,0.359
13,CCGGCCCA,-0.0155
14,GAGACTCA,-0.204
15,GGGCGGAC,0.373
16,CGGGCGGA,0.383
17,CCGCCGAA,0.277
18,CTTCGCGC,0.274
19,CGGGGTTA,0.304
20,ACGGTGAA,-0.0181
21,GTTCGGGA,0.233

# — the supplement of paper PMC3334620
